Tests used:
Assay in all cases: PBM; 200 nM protein, PBS
Settings in all cases: dsDNA, one strand shown
ALX3 [1] = molecular target: ALX3 (Homo sapiens, UniProt O95076 139-225, N203Q)
ALX3 [2] = molecular target: ALX3 (Homo sapiens, UniProt O95076 139-225)
ALX3 [3] = molecular target: ALX3 (Homo sapiens, UniProt O95076 139-225, L168Q)
ALX3 [4] = molecular target: ALX3 (Homo sapiens, UniProt O95076 139-225, L168V)
ALX3 [5] = molecular target: ALX3 (Homo sapiens, UniProt O95076 139-225, N203S)
HOXC9 = HOXC9 (Homo sapiens, UniProt P31274 178-260, R222W)
HOXD13 [6] = molecular target: HOXD13 (Homo sapiens, UniProt P35453 263-343, T313R)
HOXA2 = HOXA2 (Homo sapiens, UniProt O43364 129-215, R185K)
HOXD13 [7] = molecular target: HOXD13 (Homo sapiens, UniProt P35453 263-343)
HOXD13 [8] = molecular target: HOXD13 (Homo sapiens, UniProt P35453 263-343, T313A)
Chain of HOXD13 (Homo sapiens, UniProt P35453 263-343, T313A) (P35453 263-343 T313A): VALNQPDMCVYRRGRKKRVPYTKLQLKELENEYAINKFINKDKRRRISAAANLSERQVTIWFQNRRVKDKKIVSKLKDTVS

Chain of ALX3 (Homo sapiens, UniProt O95076 139-225, N203Q) (O95076 139-225 N203Q): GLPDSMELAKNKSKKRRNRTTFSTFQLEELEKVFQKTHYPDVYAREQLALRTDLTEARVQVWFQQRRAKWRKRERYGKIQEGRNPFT
Chain of HOXD13 (Homo sapiens, UniProt P35453 263-343, T313R) (P35453 263-343 T313R): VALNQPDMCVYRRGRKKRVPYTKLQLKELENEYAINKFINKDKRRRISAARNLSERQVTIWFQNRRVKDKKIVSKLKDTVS
Chain of ALX3 (Homo sapiens, UniProt O95076 139-225, N203S) (O95076 139-225 N203S): as the sequence (O95076 139-225 N203Q) above, with Q65S counted along it
Chain of ALX3 (Homo sapiens, UniProt O95076 139-225) (O95076 139-225): as the sequence (O95076 139-225 N203Q) above, with Q65N counted along it
Chain of ALX3 (Homo sapiens, UniProt O95076 139-225, L168Q) (O95076 139-225 L168Q): as the sequence (O95076 139-225 N203Q) above, with L30Q, Q65N counted along it
Chain of HOXD13 (Homo sapiens, UniProt P35453 263-343) (P35453 263-343): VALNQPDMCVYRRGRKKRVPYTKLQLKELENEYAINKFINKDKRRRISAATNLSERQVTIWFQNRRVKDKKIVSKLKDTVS
Chain of ALX3 (Homo sapiens, UniProt O95076 139-225, L168V) (O95076 139-225 L168V): as the sequence (O95076 139-225 N203Q) above, with L30V, Q65N counted along it
Chain of HOXA2 (O43364 129-215 R185K): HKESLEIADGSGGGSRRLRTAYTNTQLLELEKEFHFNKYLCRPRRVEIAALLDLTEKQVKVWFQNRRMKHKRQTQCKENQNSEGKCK
Chain of HOXC9 (P31274 178-260 R222W): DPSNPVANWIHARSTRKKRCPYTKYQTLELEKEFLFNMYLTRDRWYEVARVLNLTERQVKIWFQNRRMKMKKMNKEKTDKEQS

Sequence: GGCAGTTA
- binding signal (ALX3 [1]): 8.06 upbm affinity estimate (log intensity, higher = more binding, comparable within an allelic series)
- binding signal (ALX3 [2]): 9.02 upbm affinity estimate (log intensity, higher = more binding, comparable within an allelic series)
- binding signal (ALX3 [3]): 8.19 upbm affinity estimate (log intensity, higher = more binding, comparable within an allelic series)
- binding signal (ALX3 [4]): 8.14 upbm affinity estimate (log intensity, higher = more binding, comparable within an allelic series)
- binding signal (ALX3 [5]): 8.16 upbm affinity estimate (log intensity, higher = more binding, comparable within an allelic series)

Sequence: ATATTCAA
- binding signal (ALX3 [1]): 8.33 upbm affinity estimate (log intensity, higher = more binding, comparable within an allelic series)
- binding signal (ALX3 [2]): 9.13 upbm affinity estimate (log intensity, higher = more binding, comparable within an allelic series)
- binding signal (ALX3 [4]): 8.63 upbm affinity estimate (log intensity, higher = more binding, comparable within an allelic series)

Sequence: ATTTGACC
- binding signal (ALX3 [1]): 8.13 upbm affinity estimate (log intensity, higher = more binding, comparable within an allelic series)
- binding signal (ALX3 [2]): 9.49 upbm affinity estimate (log intensity, higher = more binding, comparable within an allelic series)
- binding signal (ALX3 [5]): 8.24 upbm affinity estimate (log intensity, higher = more binding, comparable within an allelic series)

Sequence: TATTATAA
- binding signal (ALX3 [1]): 8.66 upbm affinity estimate (log intensity, higher = more binding, comparable within an allelic series)
- binding signal (ALX3 [5]): 8.67 upbm affinity estimate (log intensity, higher = more binding, comparable within an allelic series)

Sequence: CCTATTAC
- binding signal (ALX3 [1]): 8.28 upbm affinity estimate (log intensity, higher = more binding, comparable within an allelic series)
- binding signal (ALX3 [2]): 10.8 upbm affinity estimate (log intensity, higher = more binding, comparable within an allelic series)
- binding signal (ALX3 [5]): 8.28 upbm affinity estimate (log intensity, higher = more binding, comparable within an allelic series)

Sequence: ATAAATAA
- binding signal (ALX3 [1]): 8.6 upbm affinity estimate (log intensity, higher = more binding, comparable within an allelic series)
- binding signal (HOXC9): 11.1 upbm affinity estimate (log intensity, higher = more binding, comparable within an allelic series)
- binding signal (ALX3 [5]): 8.76 upbm affinity estimate (log intensity, higher = more binding, comparable within an allelic series)

Sequence: CTCGTTAA
- binding signal (HOXD13 [6]): 10.7 upbm affinity estimate (log intensity, higher = more binding, comparable within an allelic series)
- binding signal (HOXA2): 13.1 upbm affinity estimate (log intensity, higher = more binding, comparable within an allelic series)
- binding signal (HOXD13 [7]): 12.1 upbm affinity estimate (log intensity, higher = more binding, comparable within an allelic series)
- binding signal (HOXD13 [8]): 12 upbm affinity estimate (log intensity, higher = more binding, comparable within an allelic series)

Sequence: GTTATGCA
- binding signal (ALX3 [1]): 8.13 upbm affinity estimate (log intensity, higher = more binding, comparable within an allelic series)
- binding signal (ALX3 [2]): 9.19 upbm affinity estimate (log intensity, higher = more binding, comparable within an allelic series)
- binding signal (ALX3 [5]): 8.22 upbm affinity estimate (log intensity, higher = more binding, comparable within an allelic series)

Sequence: CTTTTATA
- binding signal (HOXD13 [6]): 10.7 upbm affinity estimate (log intensity, higher = more binding, comparable within an allelic series)

Sequence: AATCATTC
- binding signal (ALX3 [1]): 8.14 upbm affinity estimate (log intensity, higher = more binding, comparable within an allelic series)
- binding signal (ALX3 [2]): 10 upbm affinity estimate (log intensity, higher = more binding, comparable within an allelic series)
- binding signal (ALX3 [5]): 8.17 upbm affinity estimate (log intensity, higher = more binding, comparable within an allelic series)

Sequence: ATTCATGG
- binding signal (HOXD13 [6]): 10.2 upbm affinity estimate (log intensity, higher = more binding, comparable within an allelic series)
- binding signal (HOXD13 [7]): 10.8 upbm affinity estimate (log intensity, higher = more binding, comparable within an allelic series)

Sequence: CAGTTACG
- binding signal (ALX3 [1]): 8 upbm affinity estimate (log intensity, higher = more binding, comparable within an allelic series)
- binding signal (ALX3 [2]): 8.89 upbm affinity estimate (log intensity, higher = more binding, comparable within an allelic series)
- binding signal (ALX3 [3]): 8.09 upbm affinity estimate (log intensity, higher = more binding, comparable within an allelic series)
- binding signal (ALX3 [4]): 8.1 upbm affinity estimate (log intensity, higher = more binding, comparable within an allelic series)
- binding signal (ALX3 [5]): 8.08 upbm affinity estimate (log intensity, higher = more binding, comparable within an allelic series)

Sequence: ATATTTAA
- binding signal (ALX3 [1]): 8.67 upbm affinity estimate (log intensity, higher = more binding, comparable within an allelic series)
- binding signal (ALX3 [5]): 8.84 upbm affinity estimate (log intensity, higher = more binding, comparable within an allelic series)

Sequence: CTTAATTC
- binding signal (ALX3 [1]): 8.32 upbm affinity estimate (log intensity, higher = more binding, comparable within an allelic series)
- binding signal (ALX3 [2]): 11.7 upbm affinity estimate (log intensity, higher = more binding, comparable within an allelic series)
- binding signal (ALX3 [3]): 9.59 upbm affinity estimate (log intensity, higher = more binding, comparable within an allelic series)
- binding signal (ALX3 [4]): 9.14 upbm affinity estimate (log intensity, higher = more binding, comparable within an allelic series)
- binding signal (ALX3 [5]): 8.4 upbm affinity estimate (log intensity, higher = more binding, comparable within an allelic series)

Sequence: CTAACAAC
- binding signal (ALX3 [1]): 8.26 upbm affinity estimate (log intensity, higher = more binding, comparable within an allelic series)
- binding signal (ALX3 [2]): 9.15 upbm affinity estimate (log intensity, higher = more binding, comparable within an allelic series)
- binding signal (ALX3 [5]): 8.24 upbm affinity estimate (log intensity, higher = more binding, comparable within an allelic series)

Sequence: AGTTAATA
- binding signal (ALX3 [1]): 8.54 upbm affinity estimate (log intensity, higher = more binding, comparable within an allelic series)
- binding signal (ALX3 [5]): 8.65 upbm affinity estimate (log intensity, higher = more binding, comparable within an allelic series)

Sequence: CTCATCAA
- binding signal (ALX3 [1]): 8.12 upbm affinity estimate (log intensity, higher = more binding, comparable within an allelic series)
- binding signal (ALX3 [2]): 9.41 upbm affinity estimate (log intensity, higher = more binding, comparable within an allelic series)
- binding signal (ALX3 [5]): 8.16 upbm affinity estimate (log intensity, higher = more binding, comparable within an allelic series)

Sequence: AGATTTTA
- binding signal (ALX3 [1]): 8.19 upbm affinity estimate (log intensity, higher = more binding, comparable within an allelic series)
- binding signal (ALX3 [2]): 9.08 upbm affinity estimate (log intensity, higher = more binding, comparable within an allelic series)
- binding signal (ALX3 [5]): 8.26 upbm affinity estimate (log intensity, higher = more binding, comparable within an allelic series)

Sequence: TTATAGAA
- binding signal (ALX3 [1]): 8.31 upbm affinity estimate (log intensity, higher = more binding, comparable within an allelic series)
- binding signal (ALX3 [2]): 9.6 upbm affinity estimate (log intensity, higher = more binding, comparable within an allelic series)
- binding signal (ALX3 [5]): 8.38 upbm affinity estimate (log intensity, higher = more binding, comparable within an allelic series)

Sequence: GAATATCA
- binding signal (ALX3 [1]): 8.19 upbm affinity estimate (log intensity, higher = more binding, comparable within an allelic series)
- binding signal (ALX3 [2]): 8.71 upbm affinity estimate (log intensity, higher = more binding, comparable within an allelic series)
- binding signal (ALX3 [5]): 8.23 upbm affinity estimate (log intensity, higher = more binding, comparable within an allelic series)

Sequence: AACTTCAT
- binding signal (HOXD13 [6]): 10.1 upbm affinity estimate (log intensity, higher = more binding, comparable within an allelic series)
- binding signal (HOXD13 [7]): 10.6 upbm affinity estimate (log intensity, higher = more binding, comparable within an allelic series)

Sequence: ATCACAGA
- binding signal (ALX3 [1]): 8.15 upbm affinity estimate (log intensity, higher = more binding, comparable within an allelic series)
- binding signal (ALX3 [2]): 9.21 upbm affinity estimate (log intensity, higher = more binding, comparable within an allelic series)
- binding signal (ALX3 [5]): 8.16 upbm affinity estimate (log intensity, higher = more binding, comparable within an allelic series)

Sequence: ATTATTTA
- binding signal (ALX3 [1]): 8.54 upbm affinity estimate (log intensity, higher = more binding, comparable within an allelic series)
- binding signal (ALX3 [5]): 8.69 upbm affinity estimate (log intensity, higher = more binding, comparable within an allelic series)

Sequence: ACGTTAGT
- binding signal (ALX3 [1]): 8.16 upbm affinity estimate (log intensity, higher = more binding, comparable within an allelic series)
- binding signal (ALX3 [2]): 9.39 upbm affinity estimate (log intensity, higher = more binding, comparable within an allelic series)
- binding signal (ALX3 [5]): 8.22 upbm affinity estimate (log intensity, higher = more binding, comparable within an allelic series)
